# Among all 340,000 compounds or so, about 4,200 (1.2%) were called active. Many of the other results were omitted from the sample, so actives are more common in it than they were. A number with no mark means an inactive call.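 How the source made its calls: active means inhibition above the mean of all tested compounds plus 3 SD (cut at about 24% in these data); inactive means the rest.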
# Target: Platelet-activating factor acetylhydrolase IB subunit alpha2 (Homo sapiens) (UniProt P68402)
# Assay: PAFAH1B2 enzyme inhibitors, primary screen, biochemical, fluorescence polarization, human (AID 492953);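 further: 0% = enzyme with DMSO and 100% = wells lacking PAFAH1B2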
# Conditions: recombinant PAFAH1B2, FP-rhodamine activity probe, at 3.39 µM, hits give high values
# Platelet-activating factor acetylhydrolase IB subunit alpha2 (Homo sapiens), sequence (P68402 whole entry, looked up): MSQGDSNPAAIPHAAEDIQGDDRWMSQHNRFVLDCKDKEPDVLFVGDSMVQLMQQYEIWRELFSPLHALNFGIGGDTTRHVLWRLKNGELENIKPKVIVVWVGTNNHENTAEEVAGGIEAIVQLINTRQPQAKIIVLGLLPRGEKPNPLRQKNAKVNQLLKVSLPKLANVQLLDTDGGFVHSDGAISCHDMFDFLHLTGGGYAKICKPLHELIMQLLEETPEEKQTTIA
row,SMILES,inhibition
1,Nc1ccc(C(=O)N/N=C2/CN3CCC2CC3)cc1,-0.84%
2,O=c1[nH]c(O)c(C=Nc2cc(F)cc(F)c2)c(=O)[nH]1,-5.42%
3,CC/C(=N\NC(=O)c1ccccc1O)c1c(O)n(Cc2ccccc2)c(=O)[nH]c1=O,26.1% (active)
4,O=C(OCCN1CCOCC1)C1(c2ccccc2)CCCC1,36.1% (active)
5,O=C(NCC(c1cccnc1)N1CCN(c2ccccc2)CC1)Oc1ccccc1 (stereo not given),4.28%
6,CCC(C)(O)C(=O)OC1C(=O)OC2CC3C(C)=CC(=O)C(O)C3(C)C3C4(O)OCC23C1C(C)C4O (stereo not given),-0.05%
7,Cc1ccc(N(C)C(=O)Oc2cccc3ccc(C)nc23)cc1,2.03%
8,O=C(CSC1c2ccccc2-c2ccccc21)N/N=C/c1ccccc1,8.06%
9,CCC(=NCc1ccco1)c1c(O)n(Cc2ccccc2)c(=O)[nH]c1=O,3.82%
10,O=C1N=c2ccccc2=C/C1=C\c1c(O)[nH]c(=S)[nH]c1=O,3.53%
11,c1ccc(CCN2CCC3(CC2)OCCO3)cc1,3.22%
12,CCCCCCN=C(CC)c1c(O)n(CCCC)c(=O)[nH]c1=O,5.01%
13,Cc1ccc(Cn2c(C)c3cnn(CC(=O)N4CCC5(CC4)OCCO5)c(=O)c3c2C)cc1,4.99%
14,Cc1cccc(OP(=O)(Oc2cccc(C)c2)OC(c2ccccc2)C(F)(F)F)c1 (stereo not given),10.7%
15,CN(C)CC1CCCCC1OC(=O)c1ccc(Cl)c(Cl)c1 (stereo not given),-0.45%
16,CC1=CC(=Cc2sc3ccccc3[n+]2C)C=C(C)O1,-0.8%
17,O=C(N/N=C/c1c(O)n(Cc2ccccc2)c(=O)[nH]c1=O)c1ccccc1,18.9%
18,CCCCCn1c(=O)c(C(=O)Nc2c(C)n(C)n(-c3ccccc3)c2=O)c(O)c2ccccc21,-3.03%
19,CNC(=O)O/N=C(\N)Cc1csc2ccccc12,7.09%
20,CN(C)CC1Oc2ccccc2OC1(O)c1ccccc1 (stereo not given),0.51%
21,Cc1ccc2c(c1)=C/C(=C\c1c(O)[nH]c(=O)[nH]c1=O)C(=O)N=2,24.9% (active)
22,CC(C)(C)c1ccc(CN2C(=O)CN=C(c3ccccc3)c3ccccc32)cc1,88% (active)
23,N[C@@H](Cc1c[nH]c2ccccc12)c1nnc(SCc2c(F)cccc2Cl)o1,3.92%
24,CNC(=O)O/N=C(\N)Cc1csc2ccc(Cl)cc12,71.7% (active)
25,CCOC(=O)C1(c2ccccc2)CCN(CC(O)c2ccc(NC(C)=O)cc2)CC1 (stereo not given),0.73%

# From PubChem BioAssay AID492953 (The Scripps Research Institute Molecular Screening Center, 2010)
